Laboratory results: PubChem BioAssay
Where “and” joins values, the source holds several entries; their conditions need not be identical. Identical values can stand only once. Calls of active or inactive are those of the source. Cut-off read from the data, not from the text of the source, unless noted: active = inhibition above about 80%; inactive = the rest.

Columns and labels:
[1] = liver-stage malaria parasite growth inhibition, primary screen, cell-based, HepG2, luciferase luminescence, HepG2 viability (AID 624349; in the data active = parasite load remaining mostly below about 12%, no sharp cut-off; inactive = mostly above about 10%;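 note: 100% = mean of DMSO negative control wells on the same plate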); settings: P. berghei liver stage in HepG2, luciferase luminescence, concentration not given here; parasite load remaining: stronger effect = lower value; viability: measured here: HepG2 viability without parasites
[2] = test system: Aerobactin synthetase IucA (Klebsiella pneumoniae); test: IucA aerobactin synthetase inhibitors, biochemical, Tocris library, absorbance (AID 1345561; call rule not given here;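 note: 100% = enzyme without compound and 0% = no enzyme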); settings: purified IucA enzyme assay, absorbance (OD) read-out; stronger effect = lower value;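 tested at 8 µM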
[3] = sensitizers of A549 cells to miR-34 induction, primary screen, imaging, A549 dox-inducible miR-34, nuclei and caspase counts (AID 1347080;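 active = compounds whose cell count with miR-34 switched on is under 0.7 times the count with it off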); settings: A549 miR-34 inducible, Hoechst nuclei count, 48 h
[4] = survival rescue of mitochondrial mutant cells in low glucose, primary screen, MELAS cybrids, Rieske KO mouse fibroblasts, CellTiter-Glo (AID 1508586;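 active = mean z-score across replicates of 1.96 or higher in either the MELAS or the Rieske mutant cell line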;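 note: z relative to plate mean and SD of compound and empty wells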)
[5] = viability rescue of complex I mutant cybrids, primary screen, cell-based, galactose medium, ATP luminescence (AID 1645843;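 active = z-score of at least 1.8 in each of two replicates, scored against plate mean and spread of sample wells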;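 note: positive z means more ATP and so rescue of galactose-driven cybrid death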); settings: complex I mutant cybrid cells, 72 h, stronger effect = higher value
[6] = LFS_MB_P medulloblastoma growth inhibition, cell-based, chromothripsis tumors, cisplatin or BGB combos (AID 1671449); settings: LFS_MB_P medulloblastoma cells;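 note: cells exposed for 96 hours; 0% = vehicle DMSO and 100% = killing by high DMSO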
[7] = HDN33 neuroblastoma growth inhibition, cell-based, chromothripsis tumors, cisplatin or BGB combos (AID 1671450); settings: HDN33 neuroblastoma cells, stronger effect = higher value;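 note: cells exposed to compound for four days; 0% = vehicle DMSO and 100% = cell killing by high DMSO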
[8] = ICB984 medulloblastoma cell growth inhibition, synergistic combos for chromothripsis tumors, cisplatin or BGB combos (AID 1671451; call rule not given here;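 note: cells exposed for 96 hours before readout; 0% = vehicle DMSO and 100% = killing by high DMSO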); settings: ICB984 medulloblastoma cells, drug combinations, stronger effect = higher value
[9] = LFS_MB_1R medulloblastoma cell growth inhibition, synergistic combos for chromothripsis tumors, cisplatin or BGB combos (AID 1671452); settings: LFS_MB_1R medulloblastoma cells, stronger effect = higher value;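 note: cells exposed for 96 hours before readout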
[10] = HTB85 osteosarcoma cell growth inhibition, synergistic combos for chromothripsis tumors, BGB or cisplatin IC20 combos (AID 1671453); settings: HTB85 osteosarcoma cells, drug combinations, stronger effect = higher value;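 note: cells exposed for 96 hours before readout; 0% = vehicle DMSO and 100% = high DMSO killing control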
[11] = CRL2098 osteosarcoma cell growth inhibition, synergistic combos for chromothripsis tumors, BGB or cisplatin IC20 combos (AID 1671454); settings: CRL2098 osteosarcoma cells, drug combinations, stronger effect = higher value;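 note: cells exposed for 96 h before readout; 0% = vehicle DMSO and 100% = killing by high DMSO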
[12] = HD-MB03 medulloblastoma cell growth inhibition, synergistic combos for chromothripsis tumors, BGB or cisplatin IC20 combos (AID 1671455; in the data active = inhibition above about 83%;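 note: 0% = vehicle DMSO and 100% = high DMSO as cytotoxic control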); settings: HD-MB03 medulloblastoma cells, stronger effect = higher value
[13] = UWB1.289 ovarian carcinoma cell growth inhibition, synergistic combos for chromothripsis tumors, BGB or cisplatin combos (AID 1671456); settings: UWB1.289 ovarian carcinoma cells, stronger effect = higher value;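 note: cells exposed to compound for four days; 0% = vehicle DMSO and 100% = killing by high DMSO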
[14] = LFS_MB_2R medulloblastoma cell growth inhibition, synergistic combos for chromothripsis tumors, cisplatin combos (AID 1671457); settings: LFS_MB_2R medulloblastoma cells, stronger effect = higher value;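 note: cells exposed to compound for four days before readout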
[15] = MDA-MB-436 breast carcinoma cell growth inhibition, synergistic combos for chromothripsis tumors, BGB or cisplatin combos (AID 1671458; call rule not given here;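 note: cells exposed for 96 hours; 0% = vehicle DMSO and 100% = killing by high DMSO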); settings: MDA-MB-436 breast carcinoma growth inhibition, drug combinations, stronger effect = higher value
[16] = UWB1.289_BRCA1 ovarian cancer growth, cell-based, BGB or cisplatin combinations (AID 1671459); settings: UWB1.289 BRCA1 ovarian carcinoma, drug combinations, stronger effect = higher value
[17] = human astrocyte viability loss, single and combined drugs, cytotoxicity control for chromothriptic childhood tumor combination screen, cell-based, BGB or cisplatin IC20 combos (AID 1671460); settings: Human astrocytes, drug combinations, stronger effect = higher value;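 note: cells exposed to compounds for 96 hours before viability readout; 0% = vehicle and 100% = killing control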
[18] = growth inhibition of BT084 medulloblastoma cells, cell-based, ICGC_MB145, cisplatin and BGB IC40 combos (AID 1671461); settings: drug combinations, stronger effect = higher value;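 note: cells exposed to drugs for 96 hours; 0% = vehicle DMSO and 100% = high DMSO full killing control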
[19] = growth inhibition of RCMB18 medulloblastoma cells, cell-based, cisplatin and BGB IC40 combos (AID 1671462); settings: stronger effect = higher value;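 note: cells exposed to compound for four days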
[20] = growth inhibition of CRL1545 osteosarcoma cells, cell-based, cisplatin and BGB IC20 combos (AID 1671464); settings: stronger effect = higher value;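 note: cells exposed to compound for 96 hours before readout; 0% = vehicle DMSO and 100% = high DMSO killing control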
[21] = inhibitors of Cryptococcus chitosan production, flow cytometry, Cibacron Brilliant Red staining (AID 1347148; call rule not given here;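 note: compound exposure lasted three days at 37 degrees C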); settings: Cryptococcus neoformans chitosan, stronger effect = lower value; at 10 µM unless noted
[22] = modifiers of HSF1 nuclear foci, imaging, Selleck Cancer Library (AID 1347162; in the data active = plate-normalised HSF1 focus index below about 0.46); settings: human cells, at 10 µM; SSMD: measured here: HSF1 foci SSMD mean; cell count: measured here: cell number; plate-normalised HSF1 focus index: stronger effect = lower value
[23] = stronger effect = lower value, cell number ratio, induced over uninduced
[24] = measured here: relative caspase fold change +Dox/-Dox
[25] = measured here: total cells with miR-34 induction, stronger effect = lower value
[26] = measured here: total cells without miR-34 induction
[27] = MELAS cybrid survival, CellTiter-Glo 48 h, stronger effect = higher value
[28] = Rieske KO mouse fibroblast survival, CellTiter-Glo 72 h
[29] = measured here: combination with BGB IC40, at 0.05 µM
[30] = measured here: with BGB IC20 combination, at 0.5 µM
[31] = measured here: with cisplatin IC20 combination, at 0.5 µM
[32] = measured here: combination with cisplatin, at 0.5 µM
[33] = measured here: combination with cisplatin, at 5 µM

O=C(NC(NC(=S)Nc1ccc(F)c([N+](=O)[O-])c1)C(Cl)(Cl)Cl)C(c1ccccc1)c1ccccc1 (stereo unspecified)
parasite load remaining [1]: 37.9% (inactive) | viability [1]: 150% | remaining activity [2]: 80.1% (inactive) | fold change [3, 23]: 0.886 (inactive) and 0.916 (inactive) | fold change [3, 24]: 0.378 and 1.21 | cell count [3, 25]: 1760 and 1260 | cell count [3, 26]: 1990 and 1380 | z-score [4, 27]: -0.482 (inactive) | z-score [4, 28]: -0.549 | z-score [5]: -0.7 (inactive) | inhibition ([6]; at 0.5 µM, stronger effect = higher value): -14.4% (inactive) and -15.8% (inactive) | inhibition ([6]; measured here: combination with BGB IC20, at 0.005 µM): -15.1% and -22% | inhibition ([6]; measured here: combination with BGB IC40, at 0.005 µM): -12.9% and -23.4% | inhibition [6, 29]: -2.89% and -34.1% | inhibition ([6]; measured here: combination with cisplatin, at 0.5 µM, stronger effect = higher value): -21.5% and -41.9% | inhibition ([6]; measured here: combination with cisplatin, at 5 µM, stronger effect = higher value): -21.2% and -42.7% | inhibition ([7]; BGB combo, at 5 µM): -9.61% and -16% | inhibition ([7]; at 0.5 µM): -0.93% (inactive) and -12% (inactive) | inhibition ([7]; cisplatin combo, at 5 µM): -12.1% and -4.83% | inhibition [7, 30]: -8.76% and -21.5% | inhibition [7, 31]: 2.56% and -5.96% | inhibition ([7]; single agent, at 5 µM): 4.16% and -9.08% | inhibition ([8]; BGB IC20 combo, at 0.005 µM): 7.62% and 15.2% | inhibition ([8]; BGB IC40 combo, at 0.005 µM): -20.7% and 11.9% | inhibition ([8]; BGB IC40 combo, at 0.05 µM): 35.5% and -11.2% | inhibition ([8]; at 0.5 µM): -22.3% (inactive) and -17.8% (inactive) | inhibition ([8]; cisplatin combo, at 0.05 µM): 33.7% and -15.2% | inhibition ([8]; cisplatin combo, at 0.5 µM): -13.4% and -3.51% | inhibition ([8]; cisplatin combo, at 5 µM): -12.5% and -33.8% | inhibition ([8]; measured here: 5 uM single agent, at 5 µM): -8.95% and -2.73% | inhibition ([9]; at 0.5 µM): 4.09% (inactive) and -12.4% (inactive) | inhibition [9, 29]: -23.4% and -14.6% | inhibition [9, 32]: -13.7% and -10.4% | inhibition [9, 33]: 30.6% and -30.6% | inhibition ([10]; at 0.5 µM): 8.95% (inactive) and 0.41% (inactive) | inhibition ([10]; measured here: with BGB IC20, at 0.5 µM): 16.1% and 0.127% | inhibition ([10]; measured here: with BGB IC20, at 5 µM): 2.8% and -10.9% | inhibition ([10]; measured here: with cisplatin IC20, at 0.5 µM): 1.41% and -9.26% | inhibition ([10]; measured here: with cisplatin IC20, at 5 µM): 2.01% and -34.1% | inhibition ([10]; single agent, at 5 µM): -3.27% and 7.66% | inhibition ([11]; at 0.5 µM): -40.5% (inactive) and -32.4% (inactive) | inhibition ([11]; measured here: combination with BGB at IC20, at 0.5 µM): -40.4% and -25.9% | inhibition ([11]; measured here: combination with cisplatin at IC20, at 0.5 µM): -32.4% and -44.5% | inhibition ([12]; at 0.5 µM): -6.28% (inactive) and -0.79% (inactive) | inhibition ([12]; measured here: combo with BGB at IC20, at 0.5 µM): -4.65% and -5.29% | inhibition ([12]; measured here: combo with cisplatin at IC20, at 0.5 µM): -1.73% and -0.093% | inhibition ([13]; at 0.5 µM): 1.14% (inactive) and 7.56% (inactive) | inhibition ([13]; measured here: inhibition with BGB combination, at 0.05 µM): -13.3% and -2.68% | inhibition ([13]; measured here: inhibition with cisplatin combination, at 0.05 µM): -5.95% and 6.61% | inhibition ([14]; at 0.5 µM): -3.23% (inactive) and -7.87% (inactive) | inhibition [14, 32]: -13.3% and -8.76% | inhibition [14, 33]: -66.9% and -2.51% | inhibition ([15]; at 0.5 µM): -16.1% (inactive) and -3% (inactive) | inhibition ([15]; measured here: BGB combination, at 0.5 µM): -8.94% and -6.88% | inhibition ([15]; measured here: BGB combination, at 5 µM): -14.6% and -14.8% | inhibition ([15]; measured here: cisplatin combination, at 0.5 µM): -23.9% and -0.178% | inhibition ([15]; measured here: cisplatin combination, at 5 µM): -32.1% and -10.9% | inhibition ([16]; BGB combination, concentration series, at 5 µM): 0.384% and 38.2% | inhibition ([16]; at 0.5 µM): 2.79% (inactive) and 5.22% (inactive) | inhibition ([16]; cisplatin combination, concentration series, at 5 µM): 64.5% and 45% | inhibition ([17]; at 0.5 µM): 6.11% (inactive) and 4.43% (inactive) | inhibition ([17]; measured here: combo with BGB IC20, at 0.5 µM): 7.77% and 5.34% | inhibition ([17]; measured here: combo with cisplatin IC20, at 0.5 µM): 14.5% and -0.76% | inhibition ([18]; at 0.5 µM): -8.03% (inactive) and 6.1% (inactive) | inhibition ([18]; cisplatin combination, at 0.5 µM): 5.04% and -12.2% | inhibition ([18]; cisplatin combination, at 5 µM): 12.2% and 15.1% | inhibition ([18]; measured here: BGB IC40 combination 0.05 uM, at 0.05 µM): 8.16% and -30.4% | inhibition ([18]; single agent, at 5 µM): 13.4% and 28.8% | inhibition ([19]; at 0.5 µM): -8.16% (inactive) and -14.2% (inactive) | inhibition ([19]; cisplatin combo, at 5 µM): -16.1% and 2.1% | inhibition ([19]; measured here: BGB IC40 combination, at 0.05 µM): -2.84% and -11.5% | inhibition [19, 32]: 8.34% and 10.3% | inhibition ([19]; single agent, at 5 µM): -30.9% and -16.7% | inhibition ([20]; at 0.5 µM): 6.4% (inactive) and -19.7% (inactive) | inhibition [20, 30]: 25.3% and -10.2% | inhibition [20, 31]: -5.35% and -26.5% | inhibition ([20]; single agent, at 0.05 µM): 5.52% and 12.5% | inhibition ([20]; single agent, at 5 µM): 4.21% and -26.5%

O=C(CCCCCN1C(=O)c2cccc3cccc(c23)C1=O)NO
remaining activity [2]: 87.2% (inactive) | fold change [3, 23]: 0.869 (inactive) and 1.23 (inactive) | fold change [3, 24]: 0.881 and 1.17 | cell count [3, 25]: 1710 and 2290 | cell count [3, 26]: 1970 and 1860 | z-score [4, 27]: 1.18 (inactive) | z-score [4, 28]: 1.2 | z-score [5]: -0.53 (inactive)

COC(=O)C1=C(C)NC(C)=C(C(=O)OCCCN2CCC(c3ccccc3)(c3ccccc3)CC2)[C@H]1c1cccc([N+](=O)[O-])c1
remaining activity [2]: 116% (inactive) | fold change [3, 23]: 0.98 (inactive) | fold change [3, 24]: 1.09 | cell count [3, 25]: 562 | cell count [3, 26]: 574 | fold fluorescence [21]: 5.27 [at 82 µM] (inactive) | SSMD [22]: -1.25 | cell count [22]: 6310 | plate-normalised HSF1 focus index [22]: 0.927 (inactive) | z-score [5]: -0.83 (inactive)
